Hits are enriched below; roughly 2.9% of the tested compounds scored in any of these assays.
Bim-Mcl-1 = disrupts Bim peptide binding to human Mcl-1. Q07820. Bead-based flow cytometry, Bim peptide-Mcl-1 binding. inhibition, % at 10 µM. 190,000 tested, 0.1% active; in the data active = inhibition above about 40%;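 note: 0% = no compound tracer wells and 100% = peptide blocker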
Hck Nef HTS = human Hck-Nef kinase inhibition. P08631. Recombinant Hck-YEEI plus Nef, Z-Lyte FRET kinase assay. inhibition, % at 20 µM. 220,000 tested, 0.68% active. AID 463187;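 active = Hck-Nef kinase inhibition above about 50%, limit read from the data; inactive = inhibition below that limit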;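 note: 0% = DMSO with Hck plus Nef and 100% = Hck alone without Nef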
Target sequence (P08631 whole entry, looked up): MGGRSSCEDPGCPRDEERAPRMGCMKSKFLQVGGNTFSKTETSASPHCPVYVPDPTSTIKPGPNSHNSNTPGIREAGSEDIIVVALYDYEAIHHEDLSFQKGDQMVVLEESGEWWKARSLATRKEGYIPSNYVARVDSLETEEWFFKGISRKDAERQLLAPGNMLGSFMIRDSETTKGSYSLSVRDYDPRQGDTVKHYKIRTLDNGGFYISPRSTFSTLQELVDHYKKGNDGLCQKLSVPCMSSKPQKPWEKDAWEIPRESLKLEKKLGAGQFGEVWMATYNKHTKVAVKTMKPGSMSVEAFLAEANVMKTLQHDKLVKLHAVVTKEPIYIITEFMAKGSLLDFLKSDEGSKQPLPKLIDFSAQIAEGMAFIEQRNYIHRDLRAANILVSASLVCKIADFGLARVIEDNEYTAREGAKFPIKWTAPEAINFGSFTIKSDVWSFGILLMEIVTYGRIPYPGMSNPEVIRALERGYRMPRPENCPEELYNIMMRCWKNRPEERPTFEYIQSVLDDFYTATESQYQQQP
14-3-3 Bad PPI = disrupts binding of bovine 14-3-3 zeta to phospho-Bad peptide; P63103; TR-FRET 14-3-3zeta/Dy647-pBad peptide displacement, 1 h; inhibition, % at 21.7 µM; 220,000 tested, 0.71% active;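 active = inhibition above about 70%, limit read from the data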;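 note: 0% = full 14-3-3 plus peptide FRET controls and 100% = background without 14-3-3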
Pf gamet viab = kills late stage P. falciparum gametocytes. P. falciparum stage V gametocytes, ATP luminescence, 24 h. inhibition, % at 10.9 µM. 150,000 tested, 0.065% active. AID 743093;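 active = inhibition above the mean plus 3 SD of compounds within the control limits, set per campaign, cut at about 38% in these data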;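 note: 0% = DMSO wells and 100% = medium only without gametocytes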
Mcl1-Noxa inh = Mcl-1/Noxa interaction inhibition. Q07820. TR-FRET Mcl-1/Noxa peptide binding, 2 h. inhibition, % at 21.7 µM. 220,000 tested, 1.5% active. AID 1022;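 active = compounds that cut the protein-peptide binding signal by more than 50% relative to plate controls in a single-dose test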;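 note: His-tagged Mcl-1 with rhodamine Noxa BH3 peptide and terbium anti-His antibody; 0% = Mcl-1 plus Noxa peptide wells and 100% = peptide-only wells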
Mcl1 Bid PPI = disrupts binding of human Mcl-1 to Bid peptide; Q07820; TR-FRET Mcl-1/Bid-Dy647 peptide binding, 1536-well; inhibition, % at 21.7 µM; 220,000 tested, 0.97% active; AID 1021;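 active = compounds that cut the binding signal by more than half at the single screening dose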;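 note: His-tagged Mcl-1 with europium anti-His antibody binding Bid BH3 peptide; 0% = Mcl-1 plus peptide wells and 100% = peptide-only wells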
The depositor's hits bear a star; [ ] = dose if it differs, or a comment.

Results for CC1CC1C(=O)OCC(=O)Nc1ccc2[nH]c(=O)[nH]c2c1 (centres undefined) ?
Bim-Mcl-1: 0; Hck Nef HTS: -10; 14-3-3 Bad PPI: 15; Pf gamet viab: 5; Mcl1-Noxa inh: 76*; Mcl1 Bid PPI: 3

What do the screens show for `COc1cc(/C=N/NC(=O)C(Cc2c[nH]c3ccccc23)NC(=O)OCc2ccccc2)cc([N+](=O)[O-])c1O` (centres undefined)?
Bim-Mcl-1: -2; Hck Nef HTS: 5; 14-3-3 Bad PPI: -9; Pf gamet viab: 19; Mcl1-Noxa inh: 81*; Mcl1 Bid PPI: -64

How did CCC1=NNc2cccc3c(OC)ccc1c23 do in these assays?
Bim-Mcl-1: 32; Hck Nef HTS: 2; 14-3-3 Bad PPI: -12; Mcl1-Noxa inh: 78*; Mcl1 Bid PPI: -2

How did Cc1ccc(NS(=O)(=O)c2cc([N+](=O)[O-])ccc2NNC(=S)Nc2cc(C)ccc2C)c(C)c1 do in these assays?
Bim-Mcl-1: 0; Hck Nef HTS: -1; 14-3-3 Bad PPI: -10; Mcl1-Noxa inh: 44; Mcl1 Bid PPI: -40

Results for CCOc1cccc2cc(-c3nnc(NCc4ccco4)s3)c(=O)oc12 ?
Bim-Mcl-1: 0; Hck Nef HTS: 6; 14-3-3 Bad PPI: 10; Mcl1-Noxa inh: 64*; Mcl1 Bid PPI: 29

How did CC(C)CN1CCC(=O)N([C@H](CSc2ccc(Br)cc2)Cc2ccccc2)CC1 do in these assays?
Hck Nef HTS: 26; 14-3-3 Bad PPI: -7; Mcl1-Noxa inh: 7; Mcl1 Bid PPI: -61

What do the screens show for `CCOC(=O)C1=C(CP(=O)(c2ccccc2)c2ccccc2)NC(=O)NC1c1ccc(Cl)cc1` (centres undefined)?
Bim-Mcl-1: -3; Hck Nef HTS: 0; 14-3-3 Bad PPI: 2; Mcl1-Noxa inh: -3; Mcl1 Bid PPI: 7

How did CCn1cc(C2=NOC(C(=O)Nc3ccc4c(c3)OCO4)C2)c(C)n1 (centres undefined) do in these assays?
Bim-Mcl-1: 0; Hck Nef HTS: 1; 14-3-3 Bad PPI: -2; Pf gamet viab: -2; Mcl1-Noxa inh: -15; Mcl1 Bid PPI: -7

What do the screens show for `Cc1cccc(N2CCN(C(=O)Cc3ccc(-n4c(=O)[nH]c5ccsc5c4=O)cc3)CC2C)c1` (centres undefined)?
Bim-Mcl-1: -6; Hck Nef HTS: 0; 14-3-3 Bad PPI: -6; Pf gamet viab: -13; Mcl1-Noxa inh: 8; Mcl1 Bid PPI: 93*

Results for COc1ccc(Cc2nc(-c3cccc(C)c3)no2)cc1 ?
Bim-Mcl-1: -2; Hck Nef HTS: 1; 14-3-3 Bad PPI: -13; Pf gamet viab: -29; Mcl1-Noxa inh: 11; Mcl1 Bid PPI: 6

How did CC(C)(C)CC(=O)NCc1ccc(F)cc1 do in these assays?
Bim-Mcl-1: 0; Hck Nef HTS: 0; 14-3-3 Bad PPI: 3; Mcl1-Noxa inh: 14; Mcl1 Bid PPI: 1

What do the screens show for `COc1ccc(C(=O)Nc2sc3c(c2C#N)CCN(C(C)=O)C3)cc1`?
Bim-Mcl-1: -2; Hck Nef HTS: 26; 14-3-3 Bad PPI: -6; Pf gamet viab: 3; Mcl1-Noxa inh: 10; Mcl1 Bid PPI: -34

Results for CCn1cc(Br)c(C(=O)N2CCN(c3ccccc3)CC2)n1 ?
Bim-Mcl-1: 3; Hck Nef HTS: 5; 14-3-3 Bad PPI: 72*; Mcl1-Noxa inh: 16; Mcl1 Bid PPI: 0

Results for O=C(NCCc1ccccc1)c1ccc2nc(-c3ccco3)c(-c3ccco3)nc2c1 ?
Bim-Mcl-1: 8; Hck Nef HTS: 15; 14-3-3 Bad PPI: 18; Mcl1-Noxa inh: 103*; Mcl1 Bid PPI: 56*

What do the screens show for `CN1CCN(Cc2cccc(Oc3ccc(Cl)cc3)c2)CC1`?
Bim-Mcl-1: -1; Hck Nef HTS: -1; 14-3-3 Bad PPI: 62; Pf gamet viab: -11; Mcl1-Noxa inh: 27; Mcl1 Bid PPI: 67*

What do the screens show for `COc1ccc(Cn2c(=O)cc(N)n(-c3ccccc3C)c2=O)cc1`?
Hck Nef HTS: -15; 14-3-3 Bad PPI: 97*; Pf gamet viab: 5; Mcl1-Noxa inh: 0; Mcl1 Bid PPI: 0

Results for O=C(COC(=O)c1ccc(F)cc1F)Nc1ccc2[nH]c(=O)[nH]c2c1 ?
Bim-Mcl-1: 0; Hck Nef HTS: 7; 14-3-3 Bad PPI: 0; Pf gamet viab: 7; Mcl1-Noxa inh: 69*; Mcl1 Bid PPI: -1

How did Cc1ccc(Cn2nc(C)c(NC(=O)CSc3nc4c(c(C(F)(F)F)n3)CCc3ccccc3-4)c2C)cc1 do in these assays?
Bim-Mcl-1: -3; Hck Nef HTS: 9; 14-3-3 Bad PPI: 66; Pf gamet viab: 7; Mcl1-Noxa inh: 34; Mcl1 Bid PPI: 74*
